Laboratory results taken from PubChem BioAssay.

Experiment: reversal of MRP1-mediated doxorubicin resistance, pilot screen, H69AR cells, doxorubicin co-treatment (AID 601)
Details: H69AR cells + 2 uM doxorubicin, CellTiter-Glo, 72 h; measured here: viability with 2 uM doxorubicin; at 10 µM; stronger effect = lower value

SMILES	viability [%]
Cc1ccc(-c2nnc(-c3cccc(Br)c3)o2)cc1	92.7
CCCNS(=O)(=O)c1ccc(OCC(=O)Nc2ccccc2F)cc1	79.1
NS(=O)(=O)c1ccc(C(=O)O)cc1	87.5
CCC1CCCCN1CCCNC(=O)c1ccc(CS(=O)(=O)Cc2ccccc2F)o1 (stereo not given)	105
Cc1cc(C(=O)Nc2ccc(S(=O)(=O)Nc3onc(C)c3C)cc2)cs1	96.4
NS(=O)(=O)c1cc2c(cc1C(F)(F)F)NCNS2(=O)=O	101
O=C(NCCCN1CCN(Cc2ccccc2)CC1)C1CCN(c2nnc(-n3cccc3)s2)CC1	84.4
C=CCn1c(SCn2nnc3ccccc3c2=O)nnc1-c1ccc(Br)cc1	82
COc1ccccc1C(=O)NCC(=O)Nc1ccccc1	100
CN(C)C(=O)Oc1ccc[n+](C)c1	81.6
COC(=O)CSc1nnc(-c2ccc(OC)cc2OC)o1	92.8
CCN(CC)CCCN1C(=O)C(=O)/C(=C(/O)c2ccc3c(c2)OCO3)C1c1ccccn1 (stereo not given)	88.6
O=C(CSc1n[nH]c(=O)[nH]c1=O)c1ccccc1	97
Cc1noc(C)c1C(=O)N1CCN(C(=O)c2sc3cc(Cl)ccc3c2Cl)CC1	80.5
CCCCOC(=O)Nc1nccs1	101
CCOC(=O)C1CCN(C(C)=C2C(=O)c3ccccc3C2=O)CC1	94.6
NC(N)=NC(N)=NCCc1ccccc1	99.6
CCCc1cc(=O)[nH]c(=S)[nH]1	81.2
CN(C)C(CNC(=O)Nc1cccc(Cl)c1)c1cccnc1 (stereo not given)	81.7
Cc1cc(S(=O)(=O)N(Cc2ccccc2)Cc2ccc(N(C)C)cc2)ccc1-n1cnnn1	87.6

SMILES	viability [%]
CC(=O)Nc1c(O)[nH]c2ccccc12	94.7
CCC(=O)OC1(C#CCOc2ccc(OC)cc2)CCN(C)CC1	103
COCCN(Cc1cc2cccc(C)c2[nH]c1=O)C(=O)c1ccccc1	94.1
COc1ccc(-n2c(SCC(N)=O)nc3sc4c(c3c2=O)CCN(C)C4)cc1	111
COc1ccc(CNCC(=O)Nc2cc(C)nn2-c2nc(C)cc(C)n2)cc1OC	70.1
Cc1nn(C)cc1C1C2=C(CC(C)(C)CC2=O)OC2=C1C(=O)CC(C)(C)C2	95.6
CCn1c(SCC(=O)c2ccc(C)cc2)nnc1-c1ccoc1C	99.2
CCN(CC)CCCN1C(=O)C(O)=C(C(C)=O)C1c1cccc(OC)c1 (stereo not given)	87.3
Cc1ccc(S(=O)(=O)N2CCN(C(=O)CSc3nc4ccccc4c(=O)[nH]3)CC2)c(C)c1	68.2
CCN(CC)CCCNc1oc(-c2cccc(Cl)c2)nc1C#N	77
Nn1c(SCC(=O)Nc2ccc(S(=O)(=O)N3CCCC3)cc2)nnc1C(F)(F)F	97.6
CN(C)c1ccc(NC(=O)Nc2cccc(Cl)c2)cc1	84.7
Cc1c(C=NCCOCc2ccccc2)cnn1C	82.2
CCN1CCN(C(=O)N[C@@H](C(=O)N[C@@H]2C(=O)N3[C@@H]2SC(C)(C)[C@@H]3C(=O)O)c2ccccc2)C(=O)C1=O	105
Cc1ccc2nc3c(cc(C(=O)NCC4CCCO4)n3C)c(=O)n2c1 (stereo not given)	87.1
COc1ccc(OC)c(S(=O)(=O)Nc2ccccc2SC)c1	81
CCOc1nc(-c2ccccc2)ccc1-c1noc(-c2ccc(OC)c(OC)c2)n1	71.2
Cc1cnc(NC(=O)C2=C(O)c3ccccc3S(=O)(=O)N2C)s1	89.3
O=C(NC1CCCC1)C(c1cccs1)N(Cc1ccco1)C(=O)Cn1nnc(-c2cccs2)n1 (stereo not given)	94.3
Cc1cc(C)nc(NC2=NCC(=O)N2c2ccc(Cl)cc2)n1	95.4

Same assay, conditions: H69AR cells, CellTiter-Glo, 72 h; compound alone cytotoxicity; at 10 µM

SMILES	viability [%]
Cc1ccc(-c2nnc(-c3cccc(Br)c3)o2)cc1	89.6
CCCNS(=O)(=O)c1ccc(OCC(=O)Nc2ccccc2F)cc1	87.3
NS(=O)(=O)c1ccc(C(=O)O)cc1	99
CCC1CCCCN1CCCNC(=O)c1ccc(CS(=O)(=O)Cc2ccccc2F)o1 (stereo not given)	92.9
Cc1cc(C(=O)Nc2ccc(S(=O)(=O)Nc3onc(C)c3C)cc2)cs1	99.4
NS(=O)(=O)c1cc2c(cc1C(F)(F)F)NCNS2(=O)=O	109
O=C(NCCCN1CCN(Cc2ccccc2)CC1)C1CCN(c2nnc(-n3cccc3)s2)CC1	88.7
C=CCn1c(SCn2nnc3ccccc3c2=O)nnc1-c1ccc(Br)cc1	89.1
COc1ccccc1C(=O)NCC(=O)Nc1ccccc1	98.5
CN(C)C(=O)Oc1ccc[n+](C)c1	87
COC(=O)CSc1nnc(-c2ccc(OC)cc2OC)o1	109
CCN(CC)CCCN1C(=O)C(=O)/C(=C(/O)c2ccc3c(c2)OCO3)C1c1ccccn1 (stereo not given)	93.3
O=C(CSc1n[nH]c(=O)[nH]c1=O)c1ccccc1	101
Cc1noc(C)c1C(=O)N1CCN(C(=O)c2sc3cc(Cl)ccc3c2Cl)CC1	89
CCCCOC(=O)Nc1nccs1	103
CCOC(=O)C1CCN(C(C)=C2C(=O)c3ccccc3C2=O)CC1	105
NC(N)=NC(N)=NCCc1ccccc1	99.4
CCCc1cc(=O)[nH]c(=S)[nH]1	84
CN(C)C(CNC(=O)Nc1cccc(Cl)c1)c1cccnc1 (stereo not given)	90.6
Cc1cc(S(=O)(=O)N(Cc2ccccc2)Cc2ccc(N(C)C)cc2)ccc1-n1cnnn1	84

SMILES	viability [%]
CC(=O)Nc1c(O)[nH]c2ccccc12	93.6
CCC(=O)OC1(C#CCOc2ccc(OC)cc2)CCN(C)CC1	105
COCCN(Cc1cc2cccc(C)c2[nH]c1=O)C(=O)c1ccccc1	102
COc1ccc(-n2c(SCC(N)=O)nc3sc4c(c3c2=O)CCN(C)C4)cc1	101
COc1ccc(CNCC(=O)Nc2cc(C)nn2-c2nc(C)cc(C)n2)cc1OC	11.9
Cc1nn(C)cc1C1C2=C(CC(C)(C)CC2=O)OC2=C1C(=O)CC(C)(C)C2	89.8
CCn1c(SCC(=O)c2ccc(C)cc2)nnc1-c1ccoc1C	108
CCN(CC)CCCN1C(=O)C(O)=C(C(C)=O)C1c1cccc(OC)c1 (stereo not given)	93
Cc1ccc(S(=O)(=O)N2CCN(C(=O)CSc3nc4ccccc4c(=O)[nH]3)CC2)c(C)c1	85.1
CCN(CC)CCCNc1oc(-c2cccc(Cl)c2)nc1C#N	76.6
Nn1c(SCC(=O)Nc2ccc(S(=O)(=O)N3CCCC3)cc2)nnc1C(F)(F)F	90.8
CN(C)c1ccc(NC(=O)Nc2cccc(Cl)c2)cc1	88.7
Cc1c(C=NCCOCc2ccccc2)cnn1C	96.2
CCN1CCN(C(=O)N[C@@H](C(=O)N[C@@H]2C(=O)N3[C@@H]2SC(C)(C)[C@@H]3C(=O)O)c2ccccc2)C(=O)C1=O	91.5
Cc1ccc2nc3c(cc(C(=O)NCC4CCCO4)n3C)c(=O)n2c1 (stereo not given)	94.9
COc1ccc(OC)c(S(=O)(=O)Nc2ccccc2SC)c1	100
CCOc1nc(-c2ccccc2)ccc1-c1noc(-c2ccc(OC)c(OC)c2)n1	67.1
Cc1cnc(NC(=O)C2=C(O)c3ccccc3S(=O)(=O)N2C)s1	89.9
O=C(NC1CCCC1)C(c1cccs1)N(Cc1ccco1)C(=O)Cn1nnc(-c2cccs2)n1 (stereo not given)	92.8
Cc1cc(C)nc(NC2=NCC(=O)N2c2ccc(Cl)cc2)n1	97.1
